Data on 38 compounds can be found in the antibiotic and cytotoxicity screens of Wong et al. (2023).

Structures are written as SMILES. The whole screen tested about 39,000 compounds, of which about 3,300 (8.5%) were called active. For the sample, actives were picked, then their nearest neighbours and some compounds at random.

This test has as its system HepG2. As to the kind of experiment: cytotoxicity call (relative viability < 0.9). The following applies: 10 µM.
Consider `C[C@H]1CN([C@@H](C)CO)C(=O)Cc2cc(NC(=O)Nc3cc(Cl)cc(Cl)c3)ccc2O[C@H]1CN(C)S(=O)(=O)c1ccc(Oc2ccccc2)cc1`, for which the cytotoxicity call is “active”. Turning to `CCOC(=O)[C@H](Cc1ccccc1)NC(=O)Cn1cc(C(=O)NO)nn1`, the cytotoxicity call was “inactive”. The same measure for `CCCn1nc(C)c(CN)c1C`: “inactive”; for `Cc1ccc(S(=O)(=O)Nc2ccc3c(c2)C(=O)N([C@H](C)CO)C[C@@H](C)[C@@H](CN(C)Cc2ccc(Oc4ccccc4)cc2)O3)cc1`: “active”. On to `CNC[C@H]1OCCCC[C@H](C)Oc2ccc(NC(=O)Nc3ccc(C(F)(F)F)cc3)cc2C(=O)N([C@H](C)CO)C[C@@H]1C`, for which the cytotoxicity call was “inactive”. The result for `Cc1ccc(S(=O)(=O)N(C)C[C@H]2Oc3c(NC(=O)NC(C)C)cccc3C(=O)N([C@@H](C)CO)C[C@@H]2C)cc1` reads “inactive”. For `COc1ccc(S(=O)(=O)Nc2ccc3c(c2)C(=O)N([C@H](C)CO)C[C@H](C)[C@@H](CN(C)S(=O)(=O)c2ccc(Cl)cc2)OCCCC[C@H](C)O3)cc1`, the cytotoxicity call was “inactive”. Take `CCC(=O)N(C)C[C@H]1Oc2ncc(C#C[C@@H](C)O)cc2C(=O)N([C@@H](C)CO)C[C@H]1C`: the cytotoxicity call is “inactive”. `COc1ccc(CNC(=O)C[C@H]2CC[C@H]3[C@@H](COc4ccc(NC(=O)C5CC5)cc4C(=O)N3C)O2)cc1`: the cytotoxicity call was “inactive”. The same measure for `COc1ccc(CN(C)C[C@H]2Oc3ccc(NC(=O)Nc4ccc(C(F)(F)F)cc4)cc3C(=O)N([C@H](C)CO)C[C@@H]2C)cc1`: “inactive”; for `C[C@H](CO)N1C[C@H](C)[C@H](CN(C)C(=O)Cc2ccccc2)OCCCC[C@H](C)Oc2ccc(NC(=O)CCC(F)(F)F)cc2C1=O`: “inactive”; for `C[C@H](CO)N1C[C@H](C)[C@@H](CN(C)C(=O)C2CCC2)Oc2cc(C#Cc3ccncc3)ccc2S1(=O)=O`: “active”. With `CC(=O)Oc1ccccc1C(=O)Nc1ncc([N+](=O)[O-])s1`, the cytotoxicity call was “active”. `Cc1ccc(S(=O)(=O)N(C)C[C@H]2OCCCC[C@H](C)Oc3ccc(NC(=O)Cc4ccccc4)cc3C(=O)N([C@H](C)CO)C[C@H]2C)cc1`: the cytotoxicity call was “inactive”. In the case of `C[C@@H]1CN([C@@H](C)CO)C(=O)c2cccc(NS(=O)(=O)c3ccccc3)c2O[C@H]1CN(C)S(=O)(=O)c1cn(C)cn1`, the cytotoxicity call is “inactive”. With `Cc1ccc(S(=O)(=O)Nc2ccc3c(c2)CC(=O)N([C@@H](C)CO)C[C@@H](C)[C@H](CN(C)Cc2ccc(Cl)c(Cl)c2)O3)cc1`, the cytotoxicity call is “inactive”.

As to `C[C@H](CO)N1C[C@H](C)[C@@H](CN(C)Cc2ccc(Cl)c(Cl)c2)OCCCC[C@H](C)Oc2ccc(NC(=O)CCC(F)(F)F)cc2C1=O`, the cytotoxicity call is “inactive”.

Consider `COc1ccc(CNC(=O)C[C@@H]2C[C@H]3c4cc(NC(=O)NC5CCCC5)ccc4O[C@H]3[C@H](CO)O2)cc1`, for which the cytotoxicity call is “inactive”. Turning to `Cc1noc(C)c1NC(=O)Nc1ccc2c(c1)C(=O)N([C@H](C)CO)C[C@@H](C)[C@H](CN(C)Cc1ccc(C(F)(F)F)cc1)OCCCC[C@@H](C)O2`, the cytotoxicity call was “inactive”.

With `O=C(C[C@@H]1CC[C@H]2[C@@H](COC[C@@H](O)CN2C(=O)c2cnccn2)O1)NCc1ccc(Oc2ccccc2)cc1`, the cytotoxicity call was “inactive”. The same measure for `COc1ccc(S(=O)(=O)N(C)C[C@@H]2Oc3c(NC(=O)Nc4cccc5ccccc45)cccc3C(=O)N([C@@H](C)CO)C[C@H]2C)c(OC)c1`: “active”; for `Nc1ccn([C@@H]2O[C@H](CO)[C@@H](O)C2(F)F)c(=O)n1`: “inactive”. The result for `C[C@@H]1CCCCO[C@H](CN(C)C(=O)Nc2ccc3c(c2)OCO3)[C@H](C)CN([C@H](C)CO)C(=O)c2cc(NC(=O)Nc3ccccc3)ccc2O1` reads “inactive”; that for `Cc1noc(C)c1NC(=O)Nc1ccc2c(c1)CC(=O)N([C@H](C)CO)C[C@@H](C)[C@H](CN(C)Cc1ccc(C(=O)Nc3ccccc3N)cc1)O2`, “inactive”. For `C[C@@H]1CN([C@@H](C)CO)C(=O)c2cc(NC(=O)Nc3ccc(C(F)(F)F)cc3)ccc2O[C@@H](C)CCCCO[C@@H]1CN(C)C(=O)C1CCCCC1`, the cytotoxicity call was “inactive”.

Consider `CCOC(=O)c1nnn(-c2nonc2N)c1CN1CCSCC1`, for which the cytotoxicity call is “inactive”. On to `C[C@H](CO)N1C[C@H](C)[C@H](CN(C)C(=O)Cc2ccccc2)OCCCC[C@H](C)Oc2ccc(NC(=O)Nc3ccc4c(c3)OCO4)cc2C1=O`, for which the cytotoxicity call is “active”. The same measure for `Cc1cc(OCc2nnc(SC3CCCC3)n2-c2cccnc2)ccc1-c1ccc(S(C)(=O)=O)cc1`: “active”. Regarding `C[N+](C)(C)C[C@@H](O)CC(=O)O`, the cytotoxicity call was “inactive”. For `COc1ccc2c3c([nH]c2c1)[C@H](CO)N(C[C@]13CCN(CC1)CC1CCCC1)C(=O)Nc1cccc(c1)F`, the cytotoxicity call was “active”.

`COc1ccc(S(=O)(=O)N(C)C[C@H]2Oc3c(NS(=O)(=O)c4cn(C)cn4)cccc3C(=O)N([C@H](C)CO)C[C@@H]2C)cc1`: the cytotoxicity call was “inactive”. Consider `CO[C@@H](CN(C)C(=O)C1CCOCC1)[C@@H](C)CN(C(=O)Nc1ccc(C(F)(F)F)cc1)[C@@H](C)CO`, for which the cytotoxicity call is “inactive”. Regarding `COc1ccc(CNC(=O)C[C@@H]2C[C@H]3c4cc(NS(=O)(=O)c5ccc(F)cc5)ccc4O[C@H]3[C@@H](CO)O2)cc1`, the cytotoxicity call was “inactive”. Turning to `C=CCN1C(=O)[C@]2(O[C@H](CCO)[C@@H]([Si](C)(C)c3ccc(OC)cc3)[C@@H]2C)c2cc(N3C(=O)c4cccc5cccc3c45)ccc21`, the cytotoxicity call is “active”.

For `O=C(C[C@H]1C=C[C@H](NC(=O)c2ccc(F)cc2)[C@H](CO)O1)NCc1ccncn1`, the cytotoxicity call was “inactive”. `C[C@@H]1CN([C@@H](C)CO)C(=O)c2cc(NS(=O)(=O)c3ccccc3)ccc2O[C@@H](C)CCCCO[C@H]1CN(C)Cc1ccccc1`: the cytotoxicity call is “inactive”.

For the compound `Cc1noc(C)c1NC(=O)Nc1ccc2c(c1)C(=O)N([C@@H](C)CO)C[C@@H](C)[C@@H](CN(C)C(=O)Nc1ccc(F)cc1)OCCCC[C@@H](C)O2`, the cytotoxicity call is “inactive”. The same measure for `CCCNC(=O)c1cc2c(c(-c3cccc(-c4cccc(OC)c4)c3)n1)[C@H](CCO)N([S@@](=O)C(C)(C)C)C2`: “inactive”.
